Assay results: PubChem BioAssay AID1159580 (chemical genetic matrix, 2015)
In all, about 5,500 compounds went through this assay and about 2,000 (36%) were called active. Roughly 18% stayed inconclusive and do not appear here. Rule as the data show it: active = normalized growth mostly below about 0.91 (no sharp cut-off); inconclusive = no clear call, values can overlap the other calls; inactive = mostly above about 0.92. The list shows a part of the results.

Assay: chemical genetic growth profiling, strain panel (AID 1159580);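 also: tested at 20 µM; growth read once vehicle control cultures reached saturation at 30 °C; 1 = growth at the plate median or of vehicle wells; lower values mean less growth of the strain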
Conditions: growth OD

Measured: normalized growth

Cc1c(NC(=O)c2cccnc2)c(=O)n(-c2ccccc2)n1C
inactive: S. cerevisiae deletion strains, locus YJR066W, strain TOR1, hits give low values 0.958 | S. cerevisiae deletion strains, locus YJR075W, strain HOC1, hits give low values 0.99 | S. cerevisiae deletion strains, locus YKL009W, strain mrt4, hits give low values 0.958 | S. cerevisiae deletion strains, locus YKL068W, hits give low values 0.99 | S. cerevisiae deletion strains, locus YKL085W, strain MDH1 (second series), hits give low values 0.988 | S. cerevisiae deletion strains, locus YKL085W, strain MDH1, hits give low values 0.988 | S. cerevisiae deletion strains, locus YKL160W, strain elf1, hits give low values 1.02 | S. cerevisiae deletion strains, locus YKL190W, strain CNB1, hits give low values 0.989 | S. cerevisiae deletion strains, locus YKR001C, strain vps1, hits give low values 0.991 | S. cerevisiae deletion strains, locus YKR026C, strain gcn3, hits give low values 0.997 | S. cerevisiae deletion strains, locus YKR091W, strain srl3, hits give low values 1 | S. cerevisiae deletion strains, locus YLL001W, strain dnm1, hits give low values 0.986 | S. cerevisiae deletion strains, locus YLL026W, hits give low values 0.993 | S. cerevisiae deletion strains, locus YLL041C, strain sdh2, hits give low values 0.996 | S. cerevisiae deletion strains, locus YLR027C, strain aat2, hits give low values 1 | S. cerevisiae deletion strains, locus YLR039C, strain RIC1, hits give low values 0.974 | S. cerevisiae deletion strains, locus YLR058C, strain SHM2, hits give low values 0.982 | S. cerevisiae deletion strains, locus YLR102C, strain apc9, hits give low values 0.989 | S. cerevisiae deletion strains, locus YLR113W, strain HOG1, hits give low values 1.06 | S. cerevisiae deletion strains, locus YLR221C, strain rsa3, hits give low values 1.01 | S. cerevisiae deletion strains, locus YLR258W, strain gsy2, hits give low values 0.997 | S. cerevisiae deletion strains, locus YLR262C, strain YPT6 (second series), hits give low values 1.02 | S. cerevisiae deletion strains, locus YLR262C, strain YPT6, hits give low values 0.961 | S. cerevisiae deletion strains, locus YLR268W, strain sec22, hits give low values 0.982 | S. cerevisiae deletion strains, locus YLR320W, strain mms22, hits give low values 1 | S. cerevisiae deletion strains, locus YLR330W, strain CHS5, hits give low values 1 | S. cerevisiae deletion strains, locus YLR342W, strain FKS1 (second series), hits give low values 1.09 | S. cerevisiae deletion strains, locus YLR342W, strain FKS1, hits give low values 1 | S. cerevisiae deletion strains, locus YLR357W, strain rsc2, hits give low values 0.963 | S. cerevisiae deletion strains, locus YLR370C, strain arc18, hits give low values 1 | S. cerevisiae deletion strains, locus YLR371W, strain rom2, hits give low values 0.998 | S. cerevisiae deletion strains, locus YLR384C, strain iki3, hits give low values 0.999 | S. cerevisiae deletion strains, locus YLR418C, strain cdc73, hits give low values 1.01 | S. cerevisiae deletion strains, locus YML016C, strain PPZ1, hits give low values 0.994 | S. cerevisiae deletion strains, locus YML032C, strain rad52, hits give low values 0.971 | S. cerevisiae deletion strains, locus YML120C, strain ndi1, hits give low values 1.02 | S. cerevisiae deletion strains, locus YML124C, strain tub3, hits give low values 0.999 | S. cerevisiae deletion strains, locus YMR058W, strain fet3, hits give low values 1 | S. cerevisiae deletion strains, locus YMR078C, strain ctf18, hits give low values 0.984 | S. cerevisiae deletion strains, locus YMR125W, strain sto1, hits give low values 0.969 | S. cerevisiae deletion strains, locus YMR129W, hits give low values 0.997 | S. cerevisiae deletion strains, locus YMR205C, strain PFK2, hits give low values 0.959 | S. cerevisiae deletion strains, locus YMR223W, strain ubp8, hits give low values 1.02 | S. cerevisiae deletion strains, locus YMR231W, strain pep5, hits give low values 1 | S. cerevisiae deletion strains, locus YMR263W, strain SAP30, hits give low values 0.987 | S. cerevisiae deletion strains, locus YMR307W, strain GAS1, hits give low values 0.961 | S. cerevisiae deletion strains, locus YNL067W, strain RPL9B, hits give low values 0.971 | S. cerevisiae deletion strains, locus YNL071W, strain lat1, hits give low values 1.01 | S. cerevisiae deletion strains, locus YNL153C, strain GIM3, hits give low values 0.952 | S. cerevisiae deletion strains, locus YNL183C, strain NPR1, hits give low values 0.967 | S. cerevisiae deletion strains, locus YNL209W, strain ssb2, hits give low values 1.01 | S. cerevisiae deletion strains, locus YNL233W, strain BNI4, hits give low values 0.941 | S. cerevisiae deletion strains, locus YNL248C, strain rpa49, hits give low values 1.01 | S. cerevisiae deletion strains, locus YNL250W, strain rad50, hits give low values 0.975 | S. cerevisiae deletion strains, locus YNL271C, strain bni1, hits give low values 0.991 | S. cerevisiae deletion strains, locus YNL298W, strain CLA4, hits give low values 0.997 | S. cerevisiae deletion strains, locus YNL307C, strain MCK1, hits give low values 0.995 | S. cerevisiae deletion strains, locus YNL322C, strain KRE1 (second series), hits give low values 0.995 | S. cerevisiae deletion strains, locus YNL322C, strain KRE1, hits give low values 0.996 | S. cerevisiae deletion strains, locus YNR049C, strain mso1, hits give low values 0.997 | S. cerevisiae deletion strains, locus YNR052C, strain pop2, hits give low values 0.996 | S. cerevisiae deletion strains, locus YOL006C, strain TOP1, hits give low values 0.928 | S. cerevisiae deletion strains, locus YOL012C, strain htz1 0.85 | S. cerevisiae deletion strains, locus YOL147C, strain pex11, hits give low values 1 | S. cerevisiae deletion strains, locus YOR001W, strain rrp6, hits give low values 1.01 | S. cerevisiae deletion strains, locus YOR061W, strain CKA2, hits give low values 0.969 | S. cerevisiae deletion strains, locus YOR069W, strain VPS5, hits give low values 1 | S. cerevisiae deletion strains, locus YOR070C, strain gyp1, hits give low values 1 | S. cerevisiae deletion strains, locus YOR080W, strain dia2, hits give low values 0.99 | S. cerevisiae deletion strains, locus YOR083W, strain WHI5, hits give low values 1.02 | S. cerevisiae deletion strains, locus YOR106W, strain vam3, hits give low values 1.01 | S. cerevisiae deletion strains, locus YOR136W, strain idh2, hits give low values 0.983 | S. cerevisiae deletion strains, locus YOR144C, strain elg1, hits give low values 0.994 | S. cerevisiae deletion strains, locus YOR184W, strain ser1, hits give low values 0.985 | S. cerevisiae deletion strains, locus YOR231W, strain MKK1, hits give low values 1.05 | S. cerevisiae deletion strains, locus YOR265W, strain rbl2, hits give low values 0.993 | S. cerevisiae deletion strains, locus YOR270C, strain vph1, hits give low values 1 | S. cerevisiae deletion strains, locus YOR290C, strain snf2, hits give low values 0.98 | S. cerevisiae deletion strains, locus YOR316C, strain cot1, hits give low values 0.986 | S. cerevisiae deletion strains, locus YPL051W, strain arl3, hits give low values 1.01 | S. cerevisiae deletion strains, locus YPL078C, strain atp4, hits give low values 1.01 | S. cerevisiae deletion strains, locus YPL106C, strain sse1, hits give low values 0.992 | S. cerevisiae deletion strains, locus YPL240C, strain hsp82, hits give low values 0.995 | S. cerevisiae deletion strains, locus YPL256C, strain CLN2, hits give low values 1.03 | S. cerevisiae deletion strains, locus YPR119W, strain clb2, hits give low values 0.985 | S. cerevisiae deletion strains, locus YPR141C, strain kar3, hits give low values 0.99 | S. cerevisiae deletion strains, locus YPR163C, strain tif3, hits give low values 0.996 | S. cerevisiae deletion strains, locus YPR167C, strain met16, hits give low values 0.991 | S. cerevisiae deletion strains, strain wtn01, hits give low values 1.02 | S. cerevisiae strains, strain wild type, hits give low values 0.983
